# aSyn 5UTR act: Activators via SNCA 5'UTR binding, MLPCN | alpha-synuclein 5'UTR reporter, activators screen | activity score, % (tested at 7.5 µM), hits read low | 300,000 compounds, 7.1% hits; in the data active = activity score below about -60%
# An asterisk follows results filed as active. A selection follows.
SMILES,aSyn 5UTR act
COc1ccc2[nH]c(=O)c(CN(Cc3cccs3)S(=O)(=O)c3cccc4nsnc34)cc2c1,76
c1ccc(-c2n[nH]c(-c3ccccn3)n2)cc1,-114*
Cc1nc(NC(=O)c2ccccc2)sc1-c1csc(Nc2ccc(Cl)cc2)n1,-65*
O=C(N/N=C(\Cc1ncc[nH]1)c1ccccc1)c1ccccc1,74
O=C(NC1CCCC1)c1ccc([N+](=O)[O-])s1,-153*
CCn1nccc1C(=O)Nc1ccc(C(=O)OC(C)C)cc1,-163*
COc1ccc(-c2csc(NC(=O)C3CCCO3)n2)cc1 (stereo not given),-102*
Cc1ccc(NC(=O)c2ccc(Br)o2)cc1S(=O)(=O)N(C)C,-125*
Cc1ccc(-c2csc(/C(C#N)=C(\O)CCl)n2)cc1,-96*
COC(=O)c1ccc2nc(NC(=O)C(C)C)sc2c1,-74*
NC(=O)c1cccnc1Nc1cccc([N+](=O)[O-])c1,-109*
CCOC(=O)Cc1cnc(NC(=O)c2ccccc2)s1,-113*
O=C(Nc1ccc(Cl)cc1)C(Cl)C(=O)c1ccccc1 (stereo not given),-79*
O=C(Oc1cccc(NC(=O)c2ccco2)c1)c1cccc(S(=O)(=O)N2CCCC2)c1,-72*
COc1cccc(NC(=O)COC(=O)c2c(F)cccc2Cl)c1,-148*
Cc1ccc(C(=O)NCCc2c[nH]c3ccccc23)s1,-178*
O=C(Oc1ccccc1/C=C\C(=O)c1cc2ccccc2o1)c1cccc(F)c1,-234*
COc1ccc(/C=N/Nc2cc(N(C)C)nc(N(C)C)n2)cc1,-65*
Cc1nn(Cc2c(F)c(F)c(F)c(F)c2F)c(C)c1NC(=O)c1cccc(COc2ccccc2Cl)c1,-97*
Cc1cc(C)c(C#N)c(SCc2nnc(-c3ccccc3)o2)n1,102
COc1ccccc1-c1cc(C(=O)Nc2cccnc2)no1,55
CC(C)c1ccc(NC(=O)CCc2ccccc2)cc1,-389*
CCOc1ccc(C2C(C(=O)c3ccc(C)o3)=C(O)C(=O)N2c2nc(C)c(C(=O)OC)s2)cc1 (stereo not given),-92*
Cc1cccc(NC(=O)C2Cc3ccccc3O/C2=N\O)c1 (stereo not given),-138*
c1ccc(/N=C2\N=C(Nc3ccccn3)c3ccccc32)nc1,57
SMILES,aSyn 5UTR act
Cc1ccc(NCCC(=O)c2ccc(Cl)cc2)cc1C,-99*
c1ccc2c(c1)oc1c(Nc3ccc4c(c3)OCCO4)ncnc12,-142*
O=C(CN1C(=O)c2ccccc2S1(=O)=O)c1ccc(F)cc1,92
COC(=O)c1ccc(CSc2nc3ccccc3s2)o1,-83*
Cc1ccc(NC(=S)N=Nc2c(O)n(C)c3ccc(S(=O)(=O)N4CCOCC4)cc23)cc1,75
N=C1C(c2nc3ccccc3[nH]2)=C(O)CN1c1ccc(F)cc1,-65*
O=C(CCNc1ccc(Cl)cc1)c1cccs1,-89*
O=C(Nc1cccc2cccnc12)c1ccc(Cl)cc1,-76*
COc1ccc(NC(=O)c2cc3sccc3n2Cc2ccc(F)cc2)cc1OC,-76*
Cc1cccc(-n2nc3c(c2NC(=O)C2CC2)CS(=O)(=O)C3)c1C,-85*
COc1ccc(-n2nc([N+](=O)[O-])c(=NCc3ccco3)n2O)cc1,-83*
O=C(Nc1ccc(N2CCOCC2)c(Cl)c1)c1ccc(Cl)cc1,-126*
O=C(Nc1ccccc1)C1=C[C@@H](c2ccccc2)C[C@@H](OCc2ccc(CO)cc2)O1,-94*
COc1cccc(C(=O)OCC(=O)c2c[nH]c3ccccc23)c1O,-105*
CCC(=NCc1ccccc1)c1c(C(F)(F)F)[nH]n(-c2nc3ccccc3s2)c1=O,-111*
COc1cccc2cc(C(=O)NCc3ccccn3)c(=O)oc12,-164*
O=C(NC1CCCCCCC1)c1ccccc1O,-175*
Cc1cccn2c(=O)c(C=Nc3ccccc3)c(NCc3ccco3)nc12,-118*
O=C(c1cc(-c2ccc(Cl)cc2Cl)on1)N1CCCCCC1,-71*
O=C(NC(=S)Nc1ccc(Cl)cn1)c1cccs1,-92*
c1ccc(-n2nnnc2Oc2ccc(-c3nnco3)cc2)cc1,-62*
N#C/C(=N\Nc1ccc(Cl)cc1)C(=N)N1CCCCC1,-101*
COc1ccc(OCCOC(=O)c2cccs2)cc1,-66*
CC1CCc2c(sc(NC(=O)c3nc4ncccn4n3)c2C#N)C1 (stereo not given),-148*
Clc1ccc(-c2noc(/C=C/c3ccccc3)n2)cc1,-94*
SMILES,aSyn 5UTR act
COc1ccc(/C(C)=N/NC(=O)c2ccccc2OCc2ccccc2)c(OC)c1,-118*
CCOC(=O)c1cnc(Nc2nc3ccccc3o2)nc1CSc1ncccn1,-100*
NNc1nc(Nc2ccccc2)nc(Nc2ccccc2)n1,-117*
COc1ccc(Nc2ncnc3sccc23)cc1,-98*
CCN(CC)c1ccc(NC(=O)c2cncc(Br)c2)cc1,-279*
CCOc1ccc(-c2csc(NNC3=NCCCCC3)n2)cc1,-88*
CCOc1ccc(C(=O)Cn2cnc3ccccc3c2=O)cc1,-94*
Cc1ccc(-c2noc(C3CCCN(C(=O)c4ccccc4)C3)n2)o1 (stereo not given),-154*
COc1cc(NC(=O)CCc2ccccc2)nc(OC)n1,-71*
Cc1ccc(C(=O)NCCC(=O)N2CCOCC2)cc1,-101*
O=C(/C=C/c1ccc(-c2cccc([N+](=O)[O-])c2)o1)N1CCOCC1,-110*
Cc1ccnc(NC(=O)CCNC(=O)c2ccccc2Cl)c1,-103*
O=C(CN1CCN(CCN2C(=O)c3cccc4cccc(c34)C2=O)CC1)c1ccc(F)cc1,-65*
CC(C)(O)C(=O)N/N=C\c1ccc(OC/C=C/c2ccccc2)cc1,-96*
COc1ccc(/C=C/c2cc(C(F)(F)F)on2)cc1,-157*
O=C(/C=C/c1ccccc1)Nc1cccc(C(=O)O)c1,95

# From PubChem
